Measurements from PubChem BioAssay AID1903 (Southern Research Specialized Biocontainment Screening …, 2009).
Screen size: about 310,000 compounds; about 1,200 (0.39%) were called active. The rule behind the calls is not given here. Not all results are given here. Measured potencies and affinities stand elsewhere.

These compounds were tested against Large T antigen (Simian virus 40) (UniProt P03070) (assay: SV40 large T antigen inhibitors, biochemical (AID 1903)). Conditions: SV40 large T antigen ATPase/helicase inhibition assay; at 20 µM; hits give high values.
Large T antigen (Simian virus 40), sequence (P03070 whole entry, looked up): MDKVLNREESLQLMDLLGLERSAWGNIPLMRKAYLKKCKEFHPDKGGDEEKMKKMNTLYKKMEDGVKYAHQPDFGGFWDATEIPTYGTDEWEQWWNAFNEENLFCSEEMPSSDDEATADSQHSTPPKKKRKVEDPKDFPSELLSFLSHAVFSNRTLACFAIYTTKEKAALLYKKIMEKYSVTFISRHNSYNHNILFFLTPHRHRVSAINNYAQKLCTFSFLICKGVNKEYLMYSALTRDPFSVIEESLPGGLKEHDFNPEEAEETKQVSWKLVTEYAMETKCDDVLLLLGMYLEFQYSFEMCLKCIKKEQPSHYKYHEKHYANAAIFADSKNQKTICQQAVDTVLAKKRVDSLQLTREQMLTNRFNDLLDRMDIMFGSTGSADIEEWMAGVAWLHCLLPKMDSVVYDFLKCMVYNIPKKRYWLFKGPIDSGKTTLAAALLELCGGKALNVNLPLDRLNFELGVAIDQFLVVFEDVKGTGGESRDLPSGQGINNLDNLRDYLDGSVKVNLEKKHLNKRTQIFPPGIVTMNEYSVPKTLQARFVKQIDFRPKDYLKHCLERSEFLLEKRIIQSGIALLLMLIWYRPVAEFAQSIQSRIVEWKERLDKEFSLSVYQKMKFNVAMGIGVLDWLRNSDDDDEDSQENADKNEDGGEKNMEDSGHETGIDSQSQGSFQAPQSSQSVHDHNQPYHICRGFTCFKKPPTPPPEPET

inhibition, inactive:
CCOc1ccc(NC(=O)CN(C)CC(=O)Nc2ccc(Br)cc2F)cc1OCC 2.33%, COC(=O)CCCC1=CC2=CC(=O)C(C)(OC(=O)c3ccc(Cl)nc3)C(=O)C2=CO1 (centres undefined) 23.8%, O=C(O)c1ccccc1Nc1ccc(OC(F)F)cc1 10.8%, Cc1ccc(NC(=S)NNc2ccc([N+](=O)[O-])cc2S(=O)(=O)Nc2ccccc2C(=O)O)cc1C 31.6%, CCN(CC)S(=O)(=O)c1ccc(/C=C/C(=O)OCC(=O)Nc2ccc(S(N)(=O)=O)cc2)cc1 0.26%, O=C(COc1ccc(Cl)cc1)NC1=NN(c2ccccc2)C(=O)C1 18.7%, CC(=O)NC1=NN(c2ccccc2)C(=O)C1 13.1%, COc1ccc(-c2nc3cc(C)ccn3c2NC(=O)c2ccccc2OC)cc1 9.33%, CNCCc1ccccn1 13.3%, COc1ccc(NC(=O)CSCC(=O)NCCc2ccccn2)cc1 0.35%, COCCN1Cc2cccc(C(=O)Nc3cccnc3)c2C1=O 1.93%, COc1cccc(CC(=O)OCC(=O)N(C)CC(=O)Nc2ccc(Cl)c(C(F)(F)F)c2)c1 5.39%, CCOc1ccccc1N(CC(=O)NC1CCCCC1)C(=O)CCC(=O)Nc1cc(C)ccn1 -4.71%, Brc1ccc(-c2csc(NNC3=NCCCCC3)n2)cc1 21.1%, c1ccc(-c2csc(NC3=NCCCCC3)n2)cc1 -1.35%, CCOC(=O)CN1C(=O)S/C(=C/c2ccc(N3CCCCC3)o2)C1=O -40.7%, O=C1NC(=O)/C(=C\c2ccc(N3CCOCC3)o2)N1 12.2%, COC(=O)CN1C(=O)S/C(=C/c2ccc(N3CCCCC3)o2)C1=O 22.2%, O=C1NC(=O)/C(=C/c2ccc(N3CCOCC3)o2)N1 35.9%, COc1ccc(-c2cn(Cc3ccc(C(N)=O)cc3)c(CCN)n2)cc1 15.2%, CCc1ccc(N2CC(C(=O)Nc3cc(C)on3)CC2=O)cc1 (centres undefined) 7.18%, COc1ccc(S(=O)(=O)N2CCc3cc4c(cc3C2C)OCCCO4)cc1 (centres undefined) -0.77%, O=C(/C=C/c1cccc([N+](=O)[O-])c1)NCC1CCCO1 (centres undefined) 1.2%, CCNc1c(NC(=O)C2CCC(C)CC2)c(=O)oc2ccccc12 (centres undefined) 7.89%, N#CCn1nnc(-c2ccc3c(c2)OCO3)n1 5.17%, COc1cc2nc(C3CCC3)nc(N3CCN(c4ccccn4)CC3)c2cc1OC 3.99%, O=C(N/N=C/c1ccc(N2CCOCC2)s1)c1ccccc1Br 28.7%, Clc1cccc(N/N=C/c2ccc(N3CCOCC3)s2)c1 0.11%, CC(C)(C)OC(=O)N/N=C\c1ccc([N+](=O)[O-])s1 9.37%, O=C(N/N=C/c1ccc(N2CCOCC2)s1)c1ccccc1Cl 19.1%, Cc1cc(-c2cc(-c3ccc(Cl)cc3)on2)nc(NCC2CC2)n1 19.1%, COC(C/C=C/[C@@H](O)[C@H](C)OCc1ccccc1)OC 7.24%, COc1cc2[nH]c(=O)n(CCCCCC(=O)NCCCN3CCOCC3)c(=O)c2cc1OC 9.95%, Nc1c(N)c2ccccc2oc1=O 3.21%, O=C1CCC(C(=O)NCCN2C(=O)S/C(=C\c3cccnc3)C2=O)=NN1 9.31%, COc1cc(/C=C2/NC(=O)N(CC(=O)Nc3cccc(C)c3)C2=O)ccc1OCC(N)=O 6.55%, CCOC(=O)c1[nH]c2ccccc2c1N=CN(CC)CC 13.2%, CCOC(=O)c1[nH]c2ccccc2c1NC(=S)Nc1ccccc1C 35.3%, CCCn1c(SCc2nc(N)nc(N3CCCCC3)n2)nc2c1c(=O)n(C)c(=O)n2C 27.3%, CC1=NOC(=O)/C1=C\c1ccc(-c2cccc(Cl)c2)o1 2.49%, CC1=NOC(=O)/C1=C/c1ccc(-c2ccc(Cl)cc2)o1 29.9%, CC(C)N1C(=O)S/C(=C\c2ccc(-c3ccc(Cl)c(C(=O)O)c3)o2)C1=O 31%, CC1=NOC(=O)/C1=C\c1ccc(-c2ccc(Br)cc2C(=O)O)o1 37.7%, O=C(O)c1cc(-c2ccc(/C=C3\NC(=O)N(c4ccccc4)C3=O)o2)ccc1Cl 22.8%, CC1=NOC(=O)/C1=C\c1ccc(-c2ccc(Br)cc2)o1 11.9%, Cc1ccc(NCC(=O)Nc2cccc(F)c2)cc1S(=O)(=O)N1CCCCCC1 30.7%, O=C(Cc1cccs1)Nc1nnc(SCc2ccc(C(F)(F)F)cc2)s1 21%, O=C(c1cnn2c(C(F)(F)F)cc(-c3ccccc3)nc12)N1CCOCC1 2.03%, CN(/N=C/Cc1nnnn1-c1ccc(Cl)cc1)c1ccccc1 12.9%, Fc1ccc2c(c1)C(c1ccncc1)=NNC(c1ccc(Cl)cc1)=N2 -2.03%, CCOc1ccc(S(=O)(=O)NCCC(=O)NC2CCCCC2)cc1 6.66%, CCC(C)CCN1C(N(C)C)=NC[C@@H]1CC(C)C (some centres undefined) -8.26%, COc1cc(OC)c(NS(=O)(=O)c2ccc(Cl)c(C(=O)OC(C)C(=O)N3CCCC3)c2)cc1Cl (centres undefined) 0.34%, NS(=O)(=O)c1ccc(N/N=C/c2ccc(O)cc2O)c([N+](=O)[O-])c1 14.4%, NS(=O)(=O)c1ccc(N/N=C/c2ccccn2)c([N+](=O)[O-])c1 9%, O=C(CCC1COc2ccccc2O1)NCc1ccco1 (centres undefined) 9.35%, Cc1cc(=O)c2c(O)c(O)ccc2o1 27.4%, CC(=O)c1cc2cc(O)ccc2o1 3.38%, O=C(CCNC(=O)C1CCN(S(=O)(=O)c2ccccc2)CC1)NCc1ccncc1 18.3%, CCCCCCn1c(N(CC)CC)nc2c1c(=O)[nH]c(=O)n2C 19.9%, O=C(O)c1ccc(/C=N/Nc2ccc(C(F)(F)F)cn2)cc1 4.16%, Oc1c(Br)cc(/C=N/Nc2ccc(Cl)nn2)cc1Br 31.9%, Oc1ccc(/C=N/Nc2ccc(C(F)(F)F)cn2)cc1 35.9%, Oc1cccc(/C=N/Nc2ccc(Cl)nn2)c1 1.08%
